Assay outcomes as filed in PubChem.
Sampled rows, rich in hits. Any-hit rate of the full collection: about 4.8%.
hgDAF12 agonist: activates the H. glycines DAF-12 receptor ligand-binding domain; HEK293 GAL4-hgDAF12 UAS-luciferase reporter, agonist luminescence; normalized to butyrate control; activation, % at 6.8 µM; actives 1.8% (n = 370,000);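 active = activation above a cutoff set at the mean of all screened compounds plus 3 SD, cut at about 10% in these data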
DAX1 inh-1: NR0B1 (DAX1) inhibition | HEK293 Gal4-DAX1 luciferase reporter, luminescence | inhibition, % at 6.75 µM | actives 0.99% (n = 340,000);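 active = inhibition above the mean over all tested compounds plus 3 SD, cut at about 4.2% in these data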;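 note: inhibition shows as a rise in luminescence from relieved DAX1 repression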
Target sequence (P51843 207-470 limits assumed): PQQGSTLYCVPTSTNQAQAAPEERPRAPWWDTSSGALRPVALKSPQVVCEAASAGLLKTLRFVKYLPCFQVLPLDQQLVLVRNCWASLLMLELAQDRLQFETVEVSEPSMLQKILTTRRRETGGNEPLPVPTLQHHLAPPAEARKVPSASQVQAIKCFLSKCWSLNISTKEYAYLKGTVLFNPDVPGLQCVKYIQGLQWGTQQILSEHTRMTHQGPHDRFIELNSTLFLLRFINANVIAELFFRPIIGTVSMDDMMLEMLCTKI
SMARCA2 activ: activators of SMARCA2 function; MG213 cells, MMTV-luciferase reporter, dexamethasone, overnight; actives 1% (n = 370,000); activation, % at 9.1 µM; in the data active = activation above about 7.8%
DAX1 inh-2: blocks DAX1 repression of SF-1 activated StAR promoter; HEK293T StAR-luciferase reporter, SF-1/DAX-1 repression relief; inhibition, % at 6.8 µM; actives 1.1% (n = 370,000); AID 652010;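 active = inhibition above the mean over all tested compounds plus 3 SD, cut at about 3.6% in these data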;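 note: higher inhibition means more luminescence from relief of DAX-1 repression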
hcDAF12 agonist: activates DAF-12 receptor from parasite H. contortus; HEK293 hcDAF-12 lit1-tk-luc reporter, luminescence; 0% DMSO, 100% Δ7-dafachronic acid; activation, % at 6.8 µM; actives 1.4% (n = 370,000);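 active = activation above the mean of all tested compounds plus 3 SD, cut at about 5.5% in these data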
ssDAF12 agonist: activators of S. stercoralis DAF-12 nuclear receptor; actives 1% (n = 370,000); activation, % at 6.8 µM; HEK293 ssDAF-12/GRIP1 lit1-tk-luc reporter, luminescence; % of 3 µM dafachronic acid response;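 active = activation above the mean over all tested compounds plus 3 SD, cut at about 0.9% in these data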
Large screens that a line does not name were inactive.

Cc1cc(C)n(-c2cc(N3CCN(S(=O)(=O)c4ccc(C)c(C)c4)CC3)ccc2[N+](=O)[O-])n1	DAX1 inh-1 5.4
COc1ccc(CSc2nc3nc(C)cc(C)n3n2)cc1F	none
O=C(NNC(=O)c1cccs1)c1ccc(Cl)cc1	none
O=C(/C=C/Nc1ccc(S(=O)(=O)Nc2ncccn2)cc1)c1cccs1	DAX1 inh-1 5.7
Cc1ccccc1C(=O)Oc1ccc2ccc(O)cc2c1	hgDAF12 agonist 10.5, DAX1 inh-1 4.7
O=C(CSc1nc2scc(-c3ccccc3)c2c(=O)[nH]1)N1CCCCC1	DAX1 inh-1 5.6
CCCCCC[C@@H](CN(CCCC)S(C)(=O)=O)c1ccccc1	none (no result: DAX1 inh-1)
Cc1[nH]c2ccccc2c1CC(=O)Nc1ccc(Nc2ccncc2)cc1	ssDAF12 agonist 2.1 (no result: DAX1 inh-1)
CN1CCN(C(=O)CCN2C(=O)/C(=C/c3ccccc3Cl)SC2=S)CC1	SMARCA2 activ 7.9
CC(C)c1cc(C(=O)N(C2CCCCC2)C2CCCCC2)no1	none (no result: DAX1 inh-1)
Cc1cccc2sc(NC(=O)Cn3cccc3)nc12	none
COc1cc(OC)cc(C(=O)NNC(=O)CN2C(=O)NC(C)(c3ccc(C)cc3)C2=O)c1 (stereo unspecified)	DAX1 inh-1 4.4
O=C(NCc1cccs1)c1noc2c1CCCCC2	hgDAF12 agonist 10.5
Fc1ccc(-c2nc3c4ccccc4ccn3c2Cc2cccc(F)c2)cc1	hcDAF12 agonist 5.6 (no result: DAX1 inh-1)
C(=N\Nc1nnnn1-c1ccccc1)/c1ccncc1	none
Cc1ccc(C=Nc2ccccc2C(N)=O)cc1	hgDAF12 agonist 11.8, hcDAF12 agonist 5.9
C=CCN=C1NC(c2ccccc2C(F)(F)F)C(C(=O)OC)=C(C)N1Cc1ccc(C(F)(F)F)cc1 (stereo unspecified)	none (no result: DAX1 inh-1)
CCN1C(=S)SC(=O)C1=C1C=C(C)N(Cc2ccco2)C(C)=C1	hgDAF12 agonist 12.2, hcDAF12 agonist 6.5
CN1C2=N[C@H](c3ccccc3)CC(=O)N2/C(=C\c2ccccc2)C1Cc1ccccc1 (stereo partly specified)	none (no result: DAX1 inh-1)
O=C(COc1ccc(Br)cc1)NCCO	none
CC(=O)c1ccc(CCCC(=O)O)cc1	DAX1 inh-1 4.9
CCNS(=O)(=O)c1ccc(CCC(=O)N2CCCC2)cc1	DAX1 inh-1 5.1
Cc1ccc(N/C=C/C(=O)c2ccc(C)cc2)cc1	hgDAF12 agonist 13
CCCN1C(=O)c2n[nH]c(C)c2C1c1ccc2c(c1)OCO2 (stereo unspecified)	none (no result: DAX1 inh-1)
O=P(c1ccccc1)(c1ccccc1)c1cnc2ccccn12	none (no result: DAX1 inh-1, SMARCA2 activ, DAX1 inh-2)
COc1ccc(Cc2c(C(C)(C)C)nc3cc(C)c(Br)c(C)n23)c(C)c1	ssDAF12 agonist 1.8 (no result: DAX1 inh-1)
COC(=O)[C@]12C[C@H](CC(=O)N3CCC(c4ccccc4)CC3)C(=O)N(Cc3ccccc3)C1=C[C@H](COCc1ccccc1)O[C@@H]2C	none (no result: DAX1 inh-1)
C[C@H]1CN([C@@H](C)CO)C(=O)CCCn2nncc2CO[C@H]1CN(C)C(=O)NC1CCCCC1	DAX1 inh-1 5.1
COc1cc(/C=N/N=C(/N)c2nonc2N)cc(Br)c1OCc1ccccc1C	none
CC(C)(C)N(Cc1cn(Cc2ccccc2)nn1)S(=O)(=O)c1ccc(N2CCCCC2)cc1Br	none (no result: DAX1 inh-1)
S=C(Nc1ccc2[nH]ccc2c1)NC1CCCCC1	DAX1 inh-1 4.7
S=C(Nc1ccc(Cl)c(Cl)c1)Nc1nnc(-c2ccncc2)s1	none (no result: DAX1 inh-1, SMARCA2 activ, DAX1 inh-2)
COc1cc(NC(=O)C2CCN(c3nnc(-n4cccc4)s3)CC2)cc(OC)c1	none (no result: DAX1 inh-1)
O=C(NC1CCCCC1)N1CCc2ccccc2C1	hgDAF12 agonist 12.9
O=C(OC12CCCN(C1)/C(=C/c1ccncc1)C2)c1ccc(Cl)cc1 (stereo unspecified)	none (no result: DAX1 inh-1)
O=C(Nc1nc2ccc(F)cc2s1)Oc1ccccc1	hcDAF12 agonist 6.5
Cc1cc(C)c(C)c(OCCCCN2CCCCC2)c1	SMARCA2 activ 7.9
O=C(COc1ccc(Br)cc1Cl)c1ccc[nH]1	hgDAF12 agonist 13
Cc1c[nH]c2cccc(-c3cccc4ccccc34)c12	none (no result: DAX1 inh-1)
O=C(C1CCN(S(=O)(=O)c2cccs2)CC1)N1CCCCC1	none
O=C(OCC#CCSc1nnc(-c2cccc3ccccc23)o1)c1ccc(F)cc1F	none (no result: DAX1 inh-1, SMARCA2 activ, DAX1 inh-2)
O=C(NCCN1CCC(Cc2ccccc2)CC1)C1CCCN(S(=O)(=O)c2ccccc2[N+](=O)[O-])C1 (stereo unspecified)	none (no result: DAX1 inh-1)
O=C(COC(=O)C1COc2ccccc2O1)NC(=O)Nc1ccc2c(c1)OCCO2 (stereo unspecified)	hcDAF12 agonist 5.8
OCCC1CN(CC#Cc2ccccc2)CCN1Cc1ccccc1F (stereo unspecified)	ssDAF12 agonist 1.6
COc1cccc(NC(=S)NC(=O)c2cncc(Br)c2)c1	DAX1 inh-1 4.5
Cc1ccccc1NC(=O)C(C)N1C(=O)c2ccccc2C1=O (stereo unspecified)	none
O=C1CCC(C(=O)NCCN2C(=O)S/C(=C\c3cccnc3)C2=O)=NN1	ssDAF12 agonist 1.2
CCCCN1CN2Cc3cc(OC)ccc3C2CS1(=O)=O (stereo unspecified)	none (no result: DAX1 inh-1)
COc1cc2c(cc1OC)-c1cc(Nc3ccccc3C)nc(=O)n1CC2	none
CCC[C@H](/C=C/C(=O)OC(C)(C)C)Sc1ccc(OC)cc1	none (no result: DAX1 inh-1)
Cc1cc(S(=O)(=O)Nc2c(C(=O)O)[nH]c3ccccc23)ccc1F	ssDAF12 agonist 1.1
CCOC(=O)[C@]12CCCC=C1N(Cc1ccc(OC)cc1)C(=O)[C@@H]2CC(=O)NCc1cccc2ccccc12	none (no result: DAX1 inh-1)
C=CCN(C)CC#Cc1ccc(OC)cc1	none (no result: DAX1 inh-1)
COc1cc(C(=O)Oc2c(OC)cc(C(=S)N3CCOCC3)cc2OC)cc(OC)c1OC	DAX1 inh-1 5.0
C(=N\Nc1nc(N2CCCCC2)nc(N2CCCCC2)n1)/c1c[nH]c2ccccc12	ssDAF12 agonist 1.1
Cc1nc(N2CCN(c3ccccn3)CC2)c2c(C)c(C(=O)Nc3ccccc3F)sc2n1	DAX1 inh-1 5.3
Cc1sc2ncnc(OCC(=O)N3CCN(C(=O)c4ccco4)CC3)c2c1C	DAX1 inh-1 5.7
CCOc1ccc(NC(=S)Nc2ccc(OCc3ccccc3)cc2)cc1	none
COc1cccc(C=C2Cc3ccccc3C2=O)c1	none (no result: DAX1 inh-1)
O=C(Nc1ccc(F)cc1)OCc1cn(Cc2cccc(F)c2F)nn1	none (no result: DAX1 inh-1)
COc1cccc(CNC(=O)Cn2c(-c3ccccc3)cc(C(C)=O)c2C)c1OC	none (no result: DAX1 inh-1)
CCCc1cc(=O)c2ccc(OCC(C)=O)cc2o1	none
COCCCNC(=O)c1ccc(CN2CCc3ccccc3C2)cc1	DAX1 inh-1 21
COc1ccccc1CCC(=O)OCC(=O)NC1CCCC1	DAX1 inh-2 3.7
C/C(=N\NC(=O)c1ccccc1O)c1ccc(Br)s1	hgDAF12 agonist 11
COc1ccc(C(=O)O/N=C(\N)c2ccccc2Cl)cc1OC	none
CC(C(=O)N1CCc2ccccc21)N1CCN(S(=O)(=O)c2cccs2)CC1 (stereo unspecified)	none
